Data from the supplement of paper PMC6555819.

Legend:
Experiment in all cases: PBM binding z-score (relative to random genomic background probes); higher = stronger binding; sequences stand for … in GC…GCGATTGACAGCGTAGAATGAAGG
[1] = system: FXR:RXRa (NR concentration 270 nM, RXRa partner concentration 90 nM)
Method in brief: (§1)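 Scanned fluorescence from custom Agilent 4×180K protein-binding microarrays was regression-normalized. Binding z-scores use random background probes as reference. Ligand-free nuclear receptor dimers were incubated on the arrays for 1 h and detected with antibodies against each partner (one per run).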

[2] = system: LXRa:RXRa (NR concentration 270 nM, RXRa partner concentration 90 nM)
Method in brief: as §1

[3] = system: LXRa homodimer (NR concentration 270 nM)
Method in brief: as §1

[4] = system: LXRb:RXRa (NR concentration 270 nM, RXRa partner concentration 90 nM)
Method in brief: as §1

[5] = system: LXRb homodimer (NR concentration 270 nM)
Method in brief: as §1

[6] = system: PPARa:RXRa (NR concentration 270 nM, RXRa partner concentration 90 nM)
Method in brief: as §1

[7] = system: PPARg:RXRa (NR concentration 180 nM, RXRa partner concentration 90 nM)
Method in brief: as §1

[8] = system: PPARg:RXRa 270nM:90nM, anti-RXR (NR concentration 270 nM, RXRa partner concentration 90 nM)
Method in brief: as §1

[9] = system: PPARg:RXRa 30nM:10nM, anti-RXR (NR concentration 30 nM, RXRa partner concentration 10 nM)
Method in brief: as §1

[10] = system: PPARg:RXRa 90nM:30nM, anti-RXR (NR concentration 90 nM, RXRa partner concentration 30 nM)
Method in brief: as §1

[11] = system: PPARg:RXRa DBDmut IVT, anti-RXR (DBD mutation: RXRa K156A/R161A, NR concentration 270 nM, RXRa partner concentration 90 nM)
Method in brief: as §1

[12] = system: PPARg:RXRa IVT, anti-PPARg (NR concentration 270 nM, RXRa partner concentration 90 nM)
Method in brief: as §1

[13] = system: PPARg DBDmut:RXRa IVT, anti-PPARg (DBD mutation: PPARg1 K132A/R137A, NR concentration 270 nM, RXRa partner concentration 90 nM)
Method in brief: as §1

[14] = system: PPARg DBDmut IVT, anti-PPARg (DBD mutation: PPARg1 K132A/R137A, NR concentration 270 nM)
Method in brief: as §1

[15] = system: PPARg homodimer (NR concentration 180 nM)
Method in brief: as §1

[16] = system: PXR:RXRa (NR concentration 270 nM, RXRa partner concentration 90 nM)
Method in brief: as §1

[17] = system: PXR homodimer (NR concentration 270 nM)
Method in brief: as §1

[18] = system: RARa:RXR (NR concentration 270 nM, RXRa partner concentration 90 nM)
Method in brief: as §1

[19] = system: RARa homodimer (NR concentration 270 nM)
Method in brief: as §1

[20] = system: RARb:RXRa (NR concentration 270 nM, RXRa partner concentration 90 nM)
Method in brief: as §1

| Sequence | PBM binding z-score [1] | PBM binding z-score [2] | PBM binding z-score [3] | PBM binding z-score [4] | PBM binding z-score [5] | PBM binding z-score [6] | PBM binding z-score [7] | PBM binding z-score [8] | PBM binding z-score [9] | PBM binding z-score [10] | PBM binding z-score [11] | PBM binding z-score [12] | PBM binding z-score [13] | PBM binding z-score [14] | PBM binding z-score [15] | PBM binding z-score [16] | PBM binding z-score [17] | PBM binding z-score [18] | PBM binding z-score [19] | PBM binding z-score [20] |
| --- | --- | --- | --- | --- | --- | --- | --- | --- | --- | --- | --- | --- | --- | --- | --- | --- | --- | --- | --- | --- |
| TCATATAGGTAAAGGTGAAAGCCGAACGATATGA | 0.132 | 1.05 | -0.406 | 1.09 | -0.488 | 3.13 | 3.82 | 4.43 | 4.34 | 4.51 | 3.94 | 4.09 | 1.05 | 1.68 | 1.25 | 0.502 | -0.307 | 1.44 | -0.251 | 1.83 |
| AGAACGAGGGCACGCTAAGTTGATAGCAGAGTAG | 0.75 | 0.717 | -0.396 | 0.353 | -0.515 | 2.07 | 2.2 | 1.87 | 0.473 | 1.22 | 4.41 | 3.93 | 1.79 | 0.754 | 0.364 | 1.11 | 0.0616 | 1.3 | -0.579 | 2.51 |
| CCTATTAGTTGACCATAAGGGCAACCGCAGCTCG | 1.1 | 0.581 | 0.369 | 0.306 | 0.642 | 0.449 | 0.36 | 0.368 | -0.191 | 0.0579 | 0.361 | 0.808 | 0.402 | 0.299 | 0.816 | 0.705 | 1.05 | 0.896 | 1.78 | 1.54 |
| ATCTCTAGGTAAGACTCAATTCAGTGAAGAACGC | 0.446 | 0.482 | 0.559 | 0.00858 | 0.847 | 0.0535 | 0.199 | 0.208 | 0.402 | 0.378 | 1.93 | 0.919 | 0.318 | 1.1 | 0.738 | -0.0296 | 0.798 | 0.462 | 1.25 | 0.115 |
| TAGCCTAGGTCAGATCGCGCCAGTATACGCTATA | 1.75 | 0.937 | -0.15 | 1.09 | -0.19 | 1.63 | 0.856 | 0.842 | 0.125 | 0.595 | 0.721 | 1.46 | -0.73 | 0.133 | 0.207 | 0.262 | -0.578 | 0.7 | -0.794 | 2.95 |
| TCTATTAGTTGATTAGGGCAAGCGAAACAGCGGA | 0.582 | 0.347 | 0.126 | 0.37 | 0.284 | 0.756 | -0.0527 | 2.03 | 3.67 | 2.81 | 1.88 | 1.33 | 0.35 | 0.93 | 0.455 | 0.314 | 0.381 | 0.428 | 1.01 | 0.893 |
| ACTTACGGGTCAACGAGGTTATTGCACGCGTATA | 6.87 | 5.03 | 1.72 | 4.44 | 0.685 | 5.64 | 5.89 | 5.22 | 1.88 | 3.88 | 3.11 | 3.97 | 1.27 | 2.63 | 3.35 | 5.53 | 5.35 | 5.36 | 1.38 | 4.19 |
| GCTAGTTGGTCAGTAAAAGGTCACACGCCGGTCG | 3.48 | 4.98 | 4.69 | 4.1 | 0.629 | 4.52 | 3.32 | 4.66 | 2.53 | 4.53 | 1.06 | 3.13 | -0.186 | 0.255 | 3.94 | 5.06 | 0.982 | 6.11 | 1.93 | 4.53 |
| TAGCCTAGATCAGATCGGGCCAGTATACGCTATA | -0.847 | -1.11 | -0.829 | -1.18 | -1.2 | -1.18 | 0.218 | -0.582 | -0.499 | -0.448 | -0.0973 | 0.607 | -0.736 | -0.528 | -1.3 | -0.794 | -1.1 | -0.901 | -1.23 | -1.19 |
| TCTATTAGTTGAAGGGCCACCGACGAGTCCGTTT | 0.67 | 0.709 | 0.433 | 0.782 | 0.195 | 0.892 | 0.0935 | 2.33 | 3.78 | 3.03 | 2.33 | 0.338 | 0.273 | 0.346 | 1.31 | 0.576 | 0.557 | 0.817 | 1.15 | 1.07 |
| TCGAGTTGGTCACGGAGGTCACACACGACGGGTA | 3.27 | 3.24 | 1.8 | 3.05 | -0.188 | 3.87 | 3.18 | 3.36 | 1.82 | 2.63 | 0.979 | 2.98 | 0.179 | 0.0233 | 2.35 | 4.79 | 1.32 | 4.55 | 0.63 | 3.84 |
| GCATATAGGTAATACAAGGTGACAGTCCGATTGT | 0.924 | 1.5 | 0.00702 | 0.333 | -0.21 | 1.16 | 1.5 | 1.19 | 0.699 | 0.902 | 4.45 | 3.54 | 1.4 | 0.834 | 0.847 | 0.242 | 0.189 | 1.36 | 0.735 | 0.42 |
| CTACCAAGGTGAACAAGCTCGTTGATTACTATTC | 0.329 | 0.121 | -0.188 | 0.479 | -0.421 | 0.984 | 0.332 | 0.345 | -0.0799 | 0.167 | 2.56 | 2.23 | 0.852 | 0.253 | 0.000283 | -0.0454 | -0.0254 | 0.251 | 0.281 | 1.41 |
| TAGCCTAGGTCAGATCGTGCCAGTATACGCTATA | 1.53 | 1.21 | -0.412 | 1.06 | 0.00468 | 1.91 | 0.806 | 0.67 | 0.0687 | 0.244 | 0.562 | 1.66 | 0.149 | -0.175 | -0.159 | 0.82 | -0.569 | 1.23 | -0.542 | 3.18 |
